These results are taken from article PMC7862700, “An all-to-all approach to the identification of sequence-specific readers for epigenetic DNA modifications on cytosine”.

Common to all, as to assay: DAPPL (digital affinity profiling via proximity ligation, sequencing); 10 mM Tris-HCl pH 7.5, 50 mM NaCl, 1 mM DTT, 4% glycerol, room temperature, 30 min; GST-TFs on glutathione beads, 16-mer random dsDNA library, 0.1% formaldehyde crosslink after washing; high values mean tight binding
Assay [1] addresses T1, FLI1 (Homo sapiens, UniProt Q01543 1-452).
T1 sequence: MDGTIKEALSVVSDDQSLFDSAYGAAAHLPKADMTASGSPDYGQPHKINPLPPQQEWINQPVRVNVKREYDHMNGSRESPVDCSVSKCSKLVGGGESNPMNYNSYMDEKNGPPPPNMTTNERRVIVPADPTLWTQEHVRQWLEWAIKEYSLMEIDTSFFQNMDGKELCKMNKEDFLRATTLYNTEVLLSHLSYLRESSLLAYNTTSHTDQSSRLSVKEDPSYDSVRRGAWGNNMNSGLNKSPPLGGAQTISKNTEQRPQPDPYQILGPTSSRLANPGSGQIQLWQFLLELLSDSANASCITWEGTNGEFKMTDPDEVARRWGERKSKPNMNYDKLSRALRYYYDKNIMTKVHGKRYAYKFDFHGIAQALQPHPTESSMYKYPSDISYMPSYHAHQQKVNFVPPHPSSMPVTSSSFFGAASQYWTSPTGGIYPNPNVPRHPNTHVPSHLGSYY
The settings on record: protein: recombinant; tags: N-terminal GST; dsDNA, one strand shown. The method, boiled down: (§1)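 Human transcription factors were made in yeast as GST fusions, captured on glutathione beads and barcoded with DNA. With a tag-only sample included, the pool was incubated with 200 nmole of a random double-stranded 16-mer DNA library in Tris/NaCl/DTT/glycerol buffer at room temperature for 30 min, then crosslinked with 0.1% formaldehyde after washing, ligated by proximity, amplified and sequenced. For binding signal, each hexamer's read frequency for a factor is divided by its frequency for the tag-only sample.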

The target of assay [2] is T2, ELK1 (Homo sapiens, UniProt P19419 1-428).
T2 sequence: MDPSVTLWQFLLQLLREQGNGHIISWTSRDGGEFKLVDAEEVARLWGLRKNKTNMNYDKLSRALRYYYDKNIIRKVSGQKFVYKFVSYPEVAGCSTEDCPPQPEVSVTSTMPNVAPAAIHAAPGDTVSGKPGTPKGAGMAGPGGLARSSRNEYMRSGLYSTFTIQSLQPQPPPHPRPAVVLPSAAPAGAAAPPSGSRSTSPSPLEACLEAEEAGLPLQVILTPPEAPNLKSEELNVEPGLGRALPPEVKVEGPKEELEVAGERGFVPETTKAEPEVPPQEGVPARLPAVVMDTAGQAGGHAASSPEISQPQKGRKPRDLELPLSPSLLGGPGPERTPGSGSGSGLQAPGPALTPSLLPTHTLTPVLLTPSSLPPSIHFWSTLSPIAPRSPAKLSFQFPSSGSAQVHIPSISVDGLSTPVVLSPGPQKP
The conditions noted are these: protein: recombinant; tags: N-terminal GST; dsDNA, one strand shown. In short, it runs like this: as §1

The target in assay [3] is T3, GABPA (Homo sapiens, UniProt Q06546 1-454).
T3 sequence: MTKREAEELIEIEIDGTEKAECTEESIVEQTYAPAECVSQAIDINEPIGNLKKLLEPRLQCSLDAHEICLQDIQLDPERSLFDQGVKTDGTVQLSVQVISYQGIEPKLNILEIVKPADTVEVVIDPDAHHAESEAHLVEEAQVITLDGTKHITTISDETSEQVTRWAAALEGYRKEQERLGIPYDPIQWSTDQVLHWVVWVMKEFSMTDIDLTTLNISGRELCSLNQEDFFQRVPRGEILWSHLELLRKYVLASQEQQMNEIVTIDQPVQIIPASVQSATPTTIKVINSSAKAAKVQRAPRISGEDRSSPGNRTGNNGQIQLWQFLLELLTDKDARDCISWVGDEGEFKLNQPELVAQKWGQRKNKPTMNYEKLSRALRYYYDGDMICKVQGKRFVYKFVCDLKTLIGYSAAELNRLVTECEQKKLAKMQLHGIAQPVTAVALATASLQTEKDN
The conditions noted are these: protein: recombinant; tags: N-terminal GST; dsDNA, one strand shown. The method, boiled down: as §1

Assay [4] deals with T4, ERG (Homo sapiens, UniProt P11308 1-479).
T4 sequence: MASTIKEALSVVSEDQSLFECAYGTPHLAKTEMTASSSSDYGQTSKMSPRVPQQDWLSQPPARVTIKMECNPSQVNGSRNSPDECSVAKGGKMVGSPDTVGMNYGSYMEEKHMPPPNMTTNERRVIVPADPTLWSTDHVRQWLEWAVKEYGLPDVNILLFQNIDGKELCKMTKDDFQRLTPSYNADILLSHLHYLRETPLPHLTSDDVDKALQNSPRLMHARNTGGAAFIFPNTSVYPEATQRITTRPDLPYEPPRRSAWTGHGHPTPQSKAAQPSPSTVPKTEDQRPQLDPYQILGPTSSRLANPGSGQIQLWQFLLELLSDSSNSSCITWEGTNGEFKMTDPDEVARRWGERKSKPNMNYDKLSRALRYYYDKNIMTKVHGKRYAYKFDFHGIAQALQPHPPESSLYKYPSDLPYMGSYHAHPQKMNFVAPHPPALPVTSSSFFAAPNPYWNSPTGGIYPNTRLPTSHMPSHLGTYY
The conditions noted are these: protein: recombinant; tags: N-terminal GST; dsDNA, one strand shown. The method, boiled down:
as §1

In assay [5] the target is ELF1 (Homo sapiens, UniProt P32519 1-619). The conditions noted are these: protein: recombinant; tags: N-terminal GST; dsDNA, one strand shown. The method, boiled down: as §1
Chain of ELF1 (P32519 whole entry): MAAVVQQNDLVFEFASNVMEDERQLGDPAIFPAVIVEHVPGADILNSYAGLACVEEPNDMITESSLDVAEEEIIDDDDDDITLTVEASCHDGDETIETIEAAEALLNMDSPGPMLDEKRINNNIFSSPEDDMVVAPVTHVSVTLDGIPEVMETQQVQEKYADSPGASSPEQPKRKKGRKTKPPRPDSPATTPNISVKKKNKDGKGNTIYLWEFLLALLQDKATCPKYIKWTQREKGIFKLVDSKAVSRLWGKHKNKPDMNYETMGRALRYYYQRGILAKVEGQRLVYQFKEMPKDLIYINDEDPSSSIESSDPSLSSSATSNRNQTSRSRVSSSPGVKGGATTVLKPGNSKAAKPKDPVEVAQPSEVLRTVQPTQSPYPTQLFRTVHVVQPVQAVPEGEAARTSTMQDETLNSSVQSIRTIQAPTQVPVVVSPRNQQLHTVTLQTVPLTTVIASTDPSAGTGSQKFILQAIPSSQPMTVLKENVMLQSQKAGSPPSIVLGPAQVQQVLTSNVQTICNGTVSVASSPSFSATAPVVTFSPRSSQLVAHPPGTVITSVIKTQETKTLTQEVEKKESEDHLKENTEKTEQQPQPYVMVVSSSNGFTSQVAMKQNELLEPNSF
Assay [6] concerns the target T5, EHF (Homo sapiens, UniProt Q9NZC4 1-300).
T5 sequence: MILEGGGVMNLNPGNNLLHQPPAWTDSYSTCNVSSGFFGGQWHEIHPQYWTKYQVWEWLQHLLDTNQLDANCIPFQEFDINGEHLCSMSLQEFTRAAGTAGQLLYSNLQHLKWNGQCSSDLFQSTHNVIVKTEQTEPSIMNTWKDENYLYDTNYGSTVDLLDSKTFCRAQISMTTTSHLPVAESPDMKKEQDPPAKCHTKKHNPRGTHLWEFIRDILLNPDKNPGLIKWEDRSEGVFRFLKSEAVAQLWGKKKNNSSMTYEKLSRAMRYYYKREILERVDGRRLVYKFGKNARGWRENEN
The settings on record: protein: recombinant; tags: N-terminal GST; dsDNA, one strand shown. The method, boiled down:
as §1

Assay [7] has as its target SPI1 (Homo sapiens, UniProt P17947 1-270). The settings on record: protein: recombinant; tags: N-terminal GST; dsDNA, one strand shown. The method, boiled down: as §1
Assay [8] deals with SPIB (Homo sapiens, UniProt Q01892 1-262). The conditions noted are these: protein: recombinant; tags: N-terminal GST; dsDNA, one strand shown. The method, boiled down: as §1
Chain of SPIB (Q01892 whole entry): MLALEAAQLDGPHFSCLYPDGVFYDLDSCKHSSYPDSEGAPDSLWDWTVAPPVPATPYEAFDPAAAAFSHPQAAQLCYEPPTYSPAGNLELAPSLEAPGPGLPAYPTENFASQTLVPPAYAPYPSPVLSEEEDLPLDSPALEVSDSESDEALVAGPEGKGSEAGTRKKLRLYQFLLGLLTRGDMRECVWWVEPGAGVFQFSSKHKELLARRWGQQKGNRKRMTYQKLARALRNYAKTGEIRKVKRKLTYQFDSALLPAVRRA
The target in assay [9] is T6, ELK3 (Homo sapiens, UniProt P41970 1-407).
T6 sequence: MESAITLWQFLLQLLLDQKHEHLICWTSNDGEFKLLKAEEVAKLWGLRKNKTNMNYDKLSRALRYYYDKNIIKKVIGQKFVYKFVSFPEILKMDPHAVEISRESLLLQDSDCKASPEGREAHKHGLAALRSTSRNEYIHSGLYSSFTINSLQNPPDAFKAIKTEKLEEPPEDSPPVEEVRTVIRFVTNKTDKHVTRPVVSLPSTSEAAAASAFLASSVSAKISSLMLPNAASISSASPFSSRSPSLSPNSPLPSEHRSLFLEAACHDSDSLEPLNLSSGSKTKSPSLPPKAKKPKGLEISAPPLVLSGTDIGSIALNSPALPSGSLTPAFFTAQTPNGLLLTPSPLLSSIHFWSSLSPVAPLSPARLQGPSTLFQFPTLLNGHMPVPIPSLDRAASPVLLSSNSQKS
The conditions noted are these: protein: recombinant; tags: N-terminal GST; dsDNA, one strand shown. In short, it runs like this:
as §1

The target of assay [10] is T7, FEV (Homo sapiens, UniProt Q99581 1-238).
T7 sequence: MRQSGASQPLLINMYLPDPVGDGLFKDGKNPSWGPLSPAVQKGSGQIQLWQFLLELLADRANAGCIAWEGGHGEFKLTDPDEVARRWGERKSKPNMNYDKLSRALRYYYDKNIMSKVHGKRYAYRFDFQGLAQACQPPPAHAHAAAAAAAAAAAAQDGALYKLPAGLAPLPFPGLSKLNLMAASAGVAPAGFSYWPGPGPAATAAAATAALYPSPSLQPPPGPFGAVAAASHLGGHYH
The conditions noted are these: protein: recombinant; tags: N-terminal GST; dsDNA, one strand shown. In short, it runs like this:
as §1

Assay [11] deals with ETV5 (Homo sapiens, UniProt P41161 1-510). The settings on record: protein: recombinant; tags: N-terminal GST; dsDNA, one strand shown. In short, it runs like this:
as §1

The target of assay [12] is HSF1 (Homo sapiens, UniProt Q00613 1-529). The settings on record: protein: recombinant; tags: N-terminal GST; chain copies: 3; dsDNA, one strand shown. In short, it runs like this:
as §1

In assay [13] the target is T8, SPIC (Homo sapiens, UniProt Q8N5J4 1-248).
T8 sequence: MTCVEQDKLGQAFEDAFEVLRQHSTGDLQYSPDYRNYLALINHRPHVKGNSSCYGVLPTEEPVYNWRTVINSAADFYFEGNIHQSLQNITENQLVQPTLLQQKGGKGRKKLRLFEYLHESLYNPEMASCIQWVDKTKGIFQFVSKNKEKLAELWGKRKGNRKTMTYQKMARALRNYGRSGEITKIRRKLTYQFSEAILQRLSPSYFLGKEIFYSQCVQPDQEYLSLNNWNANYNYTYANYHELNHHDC
The settings on record: protein: recombinant; tags: N-terminal GST; dsDNA, one strand shown. In short, it runs like this: as §1

In assay [14] the target is ELF4 (Homo sapiens, UniProt Q99607 1-663). The conditions noted are these: protein: recombinant; tags: N-terminal GST; dsDNA, one strand shown. The method, boiled down:
as §1

Assay [15] addresses T9, ELK4 (Homo sapiens, UniProt P28324-2 1-405).
T9 sequence: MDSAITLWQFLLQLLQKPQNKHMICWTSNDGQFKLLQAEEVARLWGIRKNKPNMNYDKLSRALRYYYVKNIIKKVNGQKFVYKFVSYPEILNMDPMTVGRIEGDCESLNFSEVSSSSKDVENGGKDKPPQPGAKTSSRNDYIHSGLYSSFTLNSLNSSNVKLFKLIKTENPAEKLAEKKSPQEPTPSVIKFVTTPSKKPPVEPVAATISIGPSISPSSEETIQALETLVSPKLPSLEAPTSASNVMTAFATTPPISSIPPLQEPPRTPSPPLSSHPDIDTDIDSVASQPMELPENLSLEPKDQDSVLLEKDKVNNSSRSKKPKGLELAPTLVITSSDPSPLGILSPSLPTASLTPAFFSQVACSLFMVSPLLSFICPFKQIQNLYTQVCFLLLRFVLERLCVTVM
The conditions noted are these: protein: recombinant; tags: N-terminal GST; dsDNA, one strand shown. The method, boiled down:
as §1

Assay [16] deals with T10, ETV2 (Homo sapiens, UniProt O00321 1-342).
T10 sequence: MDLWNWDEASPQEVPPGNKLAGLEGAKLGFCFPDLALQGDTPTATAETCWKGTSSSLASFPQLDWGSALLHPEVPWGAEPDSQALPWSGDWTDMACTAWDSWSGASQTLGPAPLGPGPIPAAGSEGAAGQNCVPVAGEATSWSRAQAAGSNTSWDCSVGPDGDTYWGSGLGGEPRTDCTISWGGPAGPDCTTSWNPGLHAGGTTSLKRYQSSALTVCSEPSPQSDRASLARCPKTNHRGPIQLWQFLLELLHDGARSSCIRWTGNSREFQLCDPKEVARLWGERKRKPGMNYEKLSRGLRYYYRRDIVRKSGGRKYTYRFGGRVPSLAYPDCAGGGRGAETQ
The conditions noted are these: protein: recombinant; tags: N-terminal GST; dsDNA, one strand shown. The method, boiled down:
as §1

The target in assay [17] is T11, ELF3 (Homo sapiens, UniProt P78545 1-371).
T11 sequence: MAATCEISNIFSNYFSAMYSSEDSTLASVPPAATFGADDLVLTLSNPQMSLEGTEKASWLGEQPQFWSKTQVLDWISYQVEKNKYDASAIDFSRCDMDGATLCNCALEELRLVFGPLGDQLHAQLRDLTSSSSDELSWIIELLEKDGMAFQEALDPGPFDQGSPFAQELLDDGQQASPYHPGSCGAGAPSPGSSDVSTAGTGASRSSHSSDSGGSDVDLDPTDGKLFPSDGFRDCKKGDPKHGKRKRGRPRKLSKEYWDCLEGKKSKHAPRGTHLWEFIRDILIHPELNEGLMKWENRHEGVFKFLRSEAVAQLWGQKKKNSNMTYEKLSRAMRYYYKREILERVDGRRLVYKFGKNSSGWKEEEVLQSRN
The conditions noted are these: protein: recombinant; tags: N-terminal GST; dsDNA, one strand shown. In short, it runs like this:
as §1

Assay [18] concerns the target CRX (Homo sapiens, UniProt O43186 1-299). The settings on record: protein: recombinant; tags: N-terminal GST; dsDNA, one strand shown. In short, it runs like this:
as §1

Assay [19] concerns the target ETV1 (Homo sapiens, UniProt P50549 1-477). The conditions noted are these: protein: recombinant; tags: N-terminal GST; dsDNA, one strand shown. The method, boiled down: as §1

Chain of ETV1 (P50549 whole entry): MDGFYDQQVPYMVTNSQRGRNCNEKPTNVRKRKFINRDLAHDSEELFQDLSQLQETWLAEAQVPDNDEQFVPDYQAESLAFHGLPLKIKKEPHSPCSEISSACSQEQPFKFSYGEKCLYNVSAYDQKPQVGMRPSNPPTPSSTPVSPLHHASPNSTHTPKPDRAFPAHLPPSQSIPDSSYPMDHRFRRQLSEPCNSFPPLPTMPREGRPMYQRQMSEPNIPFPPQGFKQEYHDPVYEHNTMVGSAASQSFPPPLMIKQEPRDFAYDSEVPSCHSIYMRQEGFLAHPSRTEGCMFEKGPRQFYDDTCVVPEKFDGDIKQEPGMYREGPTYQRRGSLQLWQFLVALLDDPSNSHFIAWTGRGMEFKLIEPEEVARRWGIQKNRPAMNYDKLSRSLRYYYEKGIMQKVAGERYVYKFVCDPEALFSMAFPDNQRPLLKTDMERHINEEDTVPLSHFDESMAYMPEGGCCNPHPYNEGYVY
Chain of HSF1 (Q00613 whole entry): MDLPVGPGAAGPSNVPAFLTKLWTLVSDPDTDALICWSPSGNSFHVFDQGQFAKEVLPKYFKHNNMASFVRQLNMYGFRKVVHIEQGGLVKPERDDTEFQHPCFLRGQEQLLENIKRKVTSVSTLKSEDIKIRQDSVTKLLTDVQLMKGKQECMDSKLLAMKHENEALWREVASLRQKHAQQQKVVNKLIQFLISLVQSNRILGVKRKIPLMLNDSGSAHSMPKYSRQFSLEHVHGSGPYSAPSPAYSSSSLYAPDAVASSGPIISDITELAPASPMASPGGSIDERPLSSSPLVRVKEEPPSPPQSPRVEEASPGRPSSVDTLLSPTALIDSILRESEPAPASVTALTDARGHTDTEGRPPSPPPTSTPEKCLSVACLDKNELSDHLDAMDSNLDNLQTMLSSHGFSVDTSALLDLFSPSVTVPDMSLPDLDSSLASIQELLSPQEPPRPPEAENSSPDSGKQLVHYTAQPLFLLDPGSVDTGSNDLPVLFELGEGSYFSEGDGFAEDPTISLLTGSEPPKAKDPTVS
Chain of CRX (O43186 whole entry): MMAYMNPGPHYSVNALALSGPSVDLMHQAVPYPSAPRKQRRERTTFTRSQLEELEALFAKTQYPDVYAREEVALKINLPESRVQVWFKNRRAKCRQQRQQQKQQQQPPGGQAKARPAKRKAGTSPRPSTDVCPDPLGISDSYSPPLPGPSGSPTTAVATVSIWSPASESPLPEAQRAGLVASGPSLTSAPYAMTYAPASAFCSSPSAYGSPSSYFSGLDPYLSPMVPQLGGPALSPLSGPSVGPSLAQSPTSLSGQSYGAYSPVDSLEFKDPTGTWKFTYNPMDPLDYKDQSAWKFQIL
Chain of ELF4 (Q99607 whole entry): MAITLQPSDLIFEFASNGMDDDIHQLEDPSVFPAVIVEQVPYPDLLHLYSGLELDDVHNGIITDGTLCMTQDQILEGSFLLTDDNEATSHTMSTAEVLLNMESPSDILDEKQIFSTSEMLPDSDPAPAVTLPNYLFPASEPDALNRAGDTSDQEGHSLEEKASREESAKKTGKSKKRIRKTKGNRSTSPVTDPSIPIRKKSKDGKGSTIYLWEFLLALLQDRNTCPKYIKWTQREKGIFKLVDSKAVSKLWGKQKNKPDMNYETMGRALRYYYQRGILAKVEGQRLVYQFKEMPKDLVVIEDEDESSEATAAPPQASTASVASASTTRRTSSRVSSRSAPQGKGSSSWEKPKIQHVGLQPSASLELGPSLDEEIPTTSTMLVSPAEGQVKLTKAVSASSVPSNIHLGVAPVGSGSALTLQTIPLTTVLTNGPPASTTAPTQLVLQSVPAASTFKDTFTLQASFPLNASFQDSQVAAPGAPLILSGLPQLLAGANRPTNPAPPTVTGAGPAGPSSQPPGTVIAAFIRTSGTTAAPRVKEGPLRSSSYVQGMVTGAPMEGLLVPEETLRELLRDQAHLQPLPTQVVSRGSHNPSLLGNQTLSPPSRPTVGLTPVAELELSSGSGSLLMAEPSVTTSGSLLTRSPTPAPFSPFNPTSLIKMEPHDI
Chain of ETV5 (P41161 whole entry): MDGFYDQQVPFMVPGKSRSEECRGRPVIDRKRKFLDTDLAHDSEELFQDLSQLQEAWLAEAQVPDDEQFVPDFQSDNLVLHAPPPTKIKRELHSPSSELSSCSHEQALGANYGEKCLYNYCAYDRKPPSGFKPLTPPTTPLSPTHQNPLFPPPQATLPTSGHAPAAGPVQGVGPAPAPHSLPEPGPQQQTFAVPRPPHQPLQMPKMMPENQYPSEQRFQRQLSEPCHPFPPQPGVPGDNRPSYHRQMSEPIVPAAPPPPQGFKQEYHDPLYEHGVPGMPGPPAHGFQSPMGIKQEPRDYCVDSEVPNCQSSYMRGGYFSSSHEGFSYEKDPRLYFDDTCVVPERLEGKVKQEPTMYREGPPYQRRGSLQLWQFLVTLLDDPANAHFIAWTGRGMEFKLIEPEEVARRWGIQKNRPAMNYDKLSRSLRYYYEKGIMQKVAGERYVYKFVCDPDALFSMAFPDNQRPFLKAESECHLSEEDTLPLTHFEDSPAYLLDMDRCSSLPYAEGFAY

As for GCTCAG, the binding signal in assay [1] is 1.16 fold enrichment (6-mer frequency, TF over GST control); in assay [2], 1.17 fold enrichment (6-mer frequency, TF over GST control); in assay [3], 1.24 fold enrichment (6-mer frequency, TF over GST control); in [4] it was 1.18 fold enrichment (6-mer frequency, TF over GST control); in [5], 1.21 fold enrichment (6-mer frequency, TF over GST control); in [6], 1.11 fold enrichment (6-mer frequency, TF over GST control). Further, the binding signal is 1.07 fold enrichment (6-mer frequency, TF over GST control) in assay [7]; 1.12 fold enrichment (6-mer frequency, TF over GST control) in assay [8]; 1.11 fold enrichment (6-mer frequency, TF over GST control) in [9]; 1.11 fold enrichment (6-mer frequency, TF over GST control) in assay [10]; 1.17 fold enrichment (6-mer frequency, TF over GST control) in assay [11]; 1.13 fold enrichment (6-mer frequency, TF over GST control) in [12]. The binding signal was 1.23 fold enrichment (6-mer frequency, TF over GST control) in assay [13]; 1.19 fold enrichment (6-mer frequency, TF over GST control) in [14]; 1.22 fold enrichment (6-mer frequency, TF over GST control) in assay [15]; 1.18 fold enrichment (6-mer frequency, TF over GST control) in [16]; 1.03 fold enrichment (6-mer frequency, TF over GST control) in assay [17]; 1.41 fold enrichment (6-mer frequency, TF over GST control) in assay [18]. The binding signal in assay [19] is 1.13 fold enrichment (6-mer frequency, TF over GST control).
